Screening results deposited in PubChem BioAssay by National Center for Advancing Translational Sciences (NCATS).
HepG2 viability: HepG2 cytotoxicity, counter-screen for TGF-b inhibitors. HepG2 CAGA-GFP viability, ATP luminescence, 18 h. Potency, µM (highest dose often 46.1 µM), most hits filed as cytotoxic. actives 0.76% (n = 410,000). AID 588856
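CellTiter-Glo luminescence gave cytotoxicity after 18 hours at 37 degrees C. The cells were HepG2 CAGA-GFP in 1% FBS DMEM, stimulated with 500 pg/mL TGF-beta after compound addition. %Activity was normalised to no-cell wells (complete cell-killing) and DMSO (no toxicity), and curves were fitted and classified.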
TGFb SMAD3 inh: TGF-b pathway inhibition | HepG2 CAGA-GFP TGF-b/SMAD3 reporter, GFP fluorescence, 18 h; TGF-beta stimulated, 500 pg/mL final | Potency, µM (doses to about 46.1 µM), actives largely listed as inhibitors | actives 1.2% (n = 410,000); note: nearly all actives have a fitted effect of over 65% in size
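HEPG2 CAGA-GFP reporter cells (1000/well, DMEM with 1% FBS) received compounds, then recombinant TGF-beta at 500 pg/mL final for 18 hours at 37 degrees C. Per-cell GFP summed per well was normalised to unstimulated and stimulated DMSO controls before curve fitting.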
S2 tox: viability counter-screen for ATXN expression inhibitors. actives 0.49% (n = 400,000). S2 cells (HEK-293 line with an ATXN2-luciferase reporter) viability, CellTiter-Fluor protease fluorescence, 24 h. Potency, µM (doses to about 56.7 µM), actives largely listed as cytotoxic; note: nearly all actives have a fitted effect of over 40% in size
HT1080NT lethal: kills 2HG-producing HT-1080-NT fibrosarcoma cells | Potency, µM (highest dose often 46.1 µM), hits mostly cytotoxic | actives 1.6% (n = 360,000) | HT-1080-NT fibrosarcoma viability, CellTiter-Glo ATP luminescence, 48 h;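 note: NT is the 2HG producing partner of a matched IDH1 knockdown line; nearly all actives have a fitted effect of over 55% in size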
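Luminescent CellTiter-Glo readout after 48 hours of compound exposure at 37 degrees C defined viability of HT-1080-NT cells. Activity was normalized to DMSO wells and cell-free media wells; concentration-response curves were fitted and assigned curve classes.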
ATXN2 expr inh: reduces ATXN2 reporter expression in HEK-293 cells; actives 0.72% (n = 360,000); AID 1745845; Potency, µM (top dose mostly 57 µM), most hits filed as inhibitors; HEK-293 ATXN2-luciferase reporter, luminescence, 24 h; note: nearly all actives have a fitted effect of over 55% in size
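ATXN2-luciferase reporter cells (luciferase flanked by upstream and downstream ATXN2 gene portions) were treated 24 h at 37 °C with compounds at up to 57 uM. SteadyGlo luminescence gave expression; GF-AFC fluorescence gave viability.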
HT1080 IDH1KD tx: kills HT-1080 cells with IDH1 knockdown | Potency, µM (doses to about 46.1 µM), hits mostly cytotoxic | actives 2% (n = 360,000) | HT-1080 IDH1 knockdown viability, ATP luminescence, 48 h | AID 686971
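CellTiter-Glo luminescence after 48 h compound exposure at 37 degrees C of IDH1-knockdown HT-1080 cells in 5% FBS RPMI. %Activity scaled between DMSO wells and cell-free media wells, with curves fitted and assigned curve classes.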
A number is an active result; – = inactive; ? = inconclusive; · = not tested or not shown; ! = repeats disagree; [ ] = remark or other dose. Hits are enriched below; roughly 3.9% of the tested compounds scored in any of these assays. Calls come from the whole dose curve; as a rule, active = well fitted curve in the direction sought with a large enough effect; inconclusive = small, poorly fitted or top-dose-only effect, or another doubt; inactive = no such curve, though single readings can be large; an effect the other way counts as inactive or inconclusive.

SMILES | HepG2 viability | TGFb SMAD3 inh | S2 tox | HT1080NT lethal | ATXN2 expr inh | HT1080 IDH1KD tx
COc1ccc(Br)cc1/C=N/NC(=O)c1ccc(OC)c(OC)c1 | – | – | – | – | · | –
O=C(N/N=C/c1cc(Br)cs1)c1ccc2c(c1)OCCO2 | – | – | – | 2.91µM | – | 11.6µM
c1cncc(OC2CCN(Cc3ccc4c(c3)CN(Cc3nc5ccccc5s3)CCO4)CC2)c1 | · | · | – | · | · | ·
C=Cc1ccc(Cn2c(C(=O)O)c(CNCc3ccccc3)c3ccc(C)cc32)cc1 | 20µM | ? | 15.8µM | · | – | ·
COc1ccccc1/C=C/C(=O)c1c2c(c(C)[nH]c1=O)CCCC2 | – | – | ? | 4.47µM | – | ?
COc1cccc(-c2ccc(NC(=O)C3CCCN(Cc4cnn(C(C)C)c4)C3)cc2)c1 (stereo not given) | – | ? | – | 18µM | ? | ?
COc1ccccc1-c1ncn(Cc2cccc(-c3ccccc3)c2)c1CC(C)C | · | · | 11.2µM | 18.4µM | 11.2µM | ?
CCc1nc2ccc(C(=O)Nc3ccc4c(c3)OCC(=O)N4)cn2c1N(CC)Cc1cccc(Br)c1 | – | ? | 40µM | ? | ? | –
Cc1ccccc1/C=C\c1nc2ccccc2c(=O)[nH]1 | – | ? | – | 16µM | – | 16µM
Cc1nn(-c2cc(C(F)(F)F)ccc2Cl)c2nc(C(F)(F)F)[nH]c(=O)c12 | – | ? | ? | – | – | –
CCCCCCN1C[C@@H](n2cc(C3CC3)nn2)[C@H](O)C[C@@H]1c1ccc(C)cc1 | – | ? | 20µM | – | ? | ?
O=C(CCN1CCc2ccccc2CC1)c1ccc2c(c1)OCCO2 | 1.4µM | ? | ? | – | ? | –
CC(=O)N1C(=O)c2cccc3cccc(c23)C(=O)N1C(C)=O | – | – | – | – | – | –
O=C(CNC(=S)N(Cc1ccccc1)Cc1ccccc1F)NCc1ccccc1 | – | ? | ? | – | – | –
Cc1cccc(C)c1NC(=S)N=Nc1c(O)n(C)c2ccc(S(=O)(=O)N3CCOCC3)cc12 | – | – | – | – | ? | –
O=C1Cc2ccccc2N1c1ccccc1 | – | – | – | – | – | –
COc1ccc(Nc2nnc(-c3ccc(C)c(S(=O)(=O)N4CCOCC4)c3)c3ccccc23)cc1 | – | ? | – | · | – | ·
Cc1ccc2c(c1)S/C(=C/c1ccc[n+](C)c1)N2CCO | – | – | ? | ? | –[11.3 µM] | ?
Cc1ccc(S(=O)(=O)N2[C@@H](c3ccc(Br)cc3)C(C(=O)O)=CC[C@H]2c2ccc(Cl)cc2)cc1 | – | ? | – | – | – | –
CCN(Cc1ccccc1)c1ccc(/C=N/NC(=O)c2cccc(S(=O)(=O)N3CCOCC3)c2)cc1 | – | – | – | ? | – | 20.6µM
O=C(Nc1sc2c(c1C(=O)NCC1CCCO1)CCC2)c1cc(=O)c2cc(Cl)ccc2o1 (stereo not given) | – | – | – | · | – | ·
COc1ccc(CCNC(=O)CCc2ccc(S(=O)(=O)NC(C)C)cc2)cc1OC | – | – | ? | – | – | –
COCCN1C(=O)N[C@@H](c2ccccc2)[C@H](C(C)=O)[C@H]1C | – | – | – | – | – | –
Cc1oc2ncn(C)c(=O)c2c1C(=O)N1CCN(c2cccc(C(F)(F)F)c2)CC1 | – | – | – | · | – | ·
CC(C)CCn1c(/C=C/c2ccccc2)nc2ccccc21 | 10µM | ? | ? | · | – | ·
SMILES | HepG2 viability | TGFb SMAD3 inh | S2 tox | HT1080NT lethal | ATXN2 expr inh | HT1080 IDH1KD tx
CCc1ccc(OCC(=O)NC(=S)Nc2ccc(C(=O)O)cc2)cc1 | – | – | – | – | – | –
O=C1Nc2ccccc2OC1CC(=O)N1CCOCC1 (stereo not given) | – | ? | – | – | – | –
O=C1CSC(=S)N1Cc1cccnc1 | – | 7.9µM | ? | ? | ? | ?
COc1ccccc1CNc1nc(NCC2CC2)nc2ccsc12 | 10µM | 13µM | · | ? | ? | 15µM
Cc1ccc(NC(=O)CCC(=O)NNC(=O)CCc2ccccc2)c(C)c1 | – | – | – | – | – | –
CCc1ccc2nc(SCC(=O)N3CC(=O)Nc4ccccc43)c(C#N)cc2c1 | – | – | ? | ? | – | 5.8µM
CCCCn1c(=N)n(CC(O)COc2ccccc2)c2ccccc21 (stereo not given) | – | – | – | ? | – | ?
CCN(CC)CCC(c1ccc(N(C)C)cc1)c1c(OC)cc(OC)c2c1OC(=O)CC2c1ccc(N(C)C)cc1 (stereo not given) | – | – | · | · | · | ·
Cc1cccc(-c2ccc(NC(=O)C3CCN(CC4CC4)CC3)cc2)c1 | – | ? | – | 21µM | – | ?
Nc1ccc(-c2nc3c(Cl)cc(N)cc3[nH]2)cc1 | – | – | – | – | 10µM | –
Nc1ccc(Oc2cccc(Oc3ccc(N)cc3)c2)cc1 | – | – | – | – | 1.8µM | –
